Assay outcomes as filed in PubChem.
Rows were chosen to be rich in hits. Some 8% of all compounds tested hit in one or more screens of this group.
TSHR antagonist: Antagonists of the Thyroid Stimulating Hormone Receptor: HTS campaign; Thyrotropin receptor (Homo sapiens), P16473; TSHR-expressing cells, TSH-stimulated cAMP HTRF, 2 h; hits give low values; activity change, negative = inhibition, % at 11.5 µM; actives 0.2% (n = 330,000);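 active = activity change below a set negative limit, meaning inhibition stronger than a set level, cut at about -70% in these data; inconclusive = activity change between two set negative limits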
Target sequence (P16473 whole entry, looked up): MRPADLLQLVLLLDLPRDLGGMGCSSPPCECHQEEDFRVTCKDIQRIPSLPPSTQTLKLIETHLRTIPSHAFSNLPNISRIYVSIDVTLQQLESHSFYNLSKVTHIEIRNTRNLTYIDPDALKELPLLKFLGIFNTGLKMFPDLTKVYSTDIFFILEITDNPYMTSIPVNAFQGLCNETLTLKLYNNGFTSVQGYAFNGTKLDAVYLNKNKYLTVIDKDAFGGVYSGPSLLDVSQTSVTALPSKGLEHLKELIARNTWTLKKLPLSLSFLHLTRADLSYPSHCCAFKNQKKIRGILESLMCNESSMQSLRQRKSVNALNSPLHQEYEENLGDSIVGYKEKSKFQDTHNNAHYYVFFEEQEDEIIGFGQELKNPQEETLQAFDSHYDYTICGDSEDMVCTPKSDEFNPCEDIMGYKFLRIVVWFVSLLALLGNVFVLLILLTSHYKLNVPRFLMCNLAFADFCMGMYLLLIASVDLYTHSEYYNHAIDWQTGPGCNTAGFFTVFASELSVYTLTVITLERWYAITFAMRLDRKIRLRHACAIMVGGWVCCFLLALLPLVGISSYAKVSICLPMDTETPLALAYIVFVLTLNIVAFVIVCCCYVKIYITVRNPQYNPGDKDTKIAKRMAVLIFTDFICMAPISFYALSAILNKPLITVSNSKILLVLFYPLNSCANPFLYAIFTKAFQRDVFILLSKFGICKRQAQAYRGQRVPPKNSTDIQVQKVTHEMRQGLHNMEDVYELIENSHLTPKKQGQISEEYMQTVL
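TSHR-expressing cells, 200/well, pre-treated with compound, then stimulated with EC80 TSH (4nM final) for 2 hours at 37 deg C. cAMP measured by competitive HTRF: anti-cAMP cryptate antibody in lysis buffer plus cAMP-d2, read after 30 minutes at room temperature.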
Gal4-VP16 FLuc: VP16 counterscreen qHTS for inhibitors of ROR gamma transcriptional activity; Drosophila S2 Gal4-VP16 UAS-luciferase, luminescence, 20 h; AID 2546, 2010; actives 3.5% (n = 310,000); Potency, µM (series often up to 53.6 µM), without a hit: top-dose activity, negative = inhibition, most hits filed as inhibitors;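 also: Gal4-VP16 expression switched on by copper sulfate through the metallothionein promoter; potency is read from the fitted curve at half-maximal effect; nearly all actives have a fitted effect of over 50% in size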
FBPA coupling cs: qHTS Assay for Inhibitors of Fructose-1,6-bisphosphate Aldolase from Giardia Lamblia: Coupling assay counterscreen. actives 0.67% (n = 290,000). activity change, negative = inhibition, % at 58.2 µM, hits read low. coupling enzyme system counterscreen, AmpLite Red fluorescence; in the data active = activity change below about -30%
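Counterscreen lacking aldolase: glyceraldehyde-3-phosphate coupling-enzyme reagent preincubated 10 min at RT with compound (at 57.5 uM final), then substrate/coupling system with AmpLite Red added; fluorescence read at 525/598 nm after 20 min RT.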
RORgamma inh: qHTS for inhibitors of ROR gamma transcriptional activity; Nuclear receptor ROR-gamma (Mus musculus), P51450; actives 5.4% (n = 310,000); Drosophila S2 Gal4-RORgamma UAS-luciferase reporter, 20 h; Potency, µM (highest dose often 53.6 µM), for inactives: at the highest dose activity change, negative = inhibition, usual class: inhibitors; also: potency is read from the fitted curve at half-maximal effect; nearly all actives have a fitted effect of over 60% in size
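Stably transfected Drosophila Schneider cells are the test system, with ROR gamma fused to Gal4 and luciferase under UAS control; luminescence is read after 20 hr of 700 uM copper sulfate induction at ambient temperature.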
ELG1 DNA repair: qHTS screen for small molecules that inhibit ELG1-dependent DNA repair in human embryonic kidney (HEK293T) cells expressing luciferase-tagged ELG1 | Potency, µM (top dose mostly 46.1 µM), for inactives: top-dose activity change, negative = inhibition, hits mostly inhibitors | HEK293T ELG1-luciferase reporter, luminescence, 16 h; DNA damage induced by 5-fluorouridine | actives 2.3% (n = 330,000); also: potency is read from the fitted curve at half-maximal effect; nearly all actives have a fitted effect of over 55% in size
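Step one: seed 2,000 cells per well. Step two: pin-transfer compound or DMSO alongside 5-fluorouridine. Step three: incubate 16 hr, 37 °C, 5% CO2. Step four: add ONE-Glo, wait 30 min, read luminescence.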
* = called active by the depositor; ? = inconclusive; / = no result shown; [ ] = dose if it differs, or a comment. Unless noted, calls follow the shape of the dose curve; as a rule, active = well fitted curve in the direction sought with a large enough effect; inconclusive = small, poorly fitted or top-dose-only effect, or another doubt; inactive = no such curve, though single readings can be large; an effect the other way counts as inactive or inconclusive. % is scaled to controls: 0 for no effect and ±100 for the full control effect.

SMILES	TSHR antagonist	Gal4-VP16 FLuc	FBPA coupling cs	RORgamma inh	ELG1 DNA repair
O=C(Nc1cccnc1)c1cccc(NC(=O)c2ccco2)c1	5.0	8.1%	1.8	34.7%	-18.6%
O=C(Nc1ncc(Cc2ccc(SC(F)F)cc2)s1)c1ccccc1	-14.2	20µM*	0.7	12.6µM*	?
CC(=O)Oc1c(C)cc(O)c2ccccc12	16.2	?	-32.2*	?	-13.4%
CC(NC(=O)[C@@H](C)NC(=O)[C@@H]1Cc2ccccc2CN1C(=O)OC(C)(C)C)c1ccccc1 (stereo partly specified)	43.7	20.5%	/	39.3%	14.6%
CC(C)(C)c1ccc(C(=O)NC(=S)N2CCCC2)cc1	-18.0	0.891µM*	/	0.708µM*	?
CC(C)(C)NC(=S)Nc1ccc(Nc2ccccc2)cc1	3.7	7.08µM*	2.8	1.78µM*	18.4%
COC(=O)CCC(=O)OC1(C)C(=O)C=C2C=C(c3ccc(C#N)cc3)OC=C2C1=O (stereo unspecified)	/	4.8%	1.2	0.1%	/
C/C(=N\Nc1nc(C)cc(-c2ccccc2)n1)c1ccc(C)o1	-13.3	10µM*	/	5.01µM*	?
Cc1nn(Cc2ccccc2)c(C)c1C(=O)NCC(c1cccs1)N1CCOCC1 (stereo unspecified)	5.2	/	/	/	13.2%
O=C(Nc1cccc2cccnc12)c1ccc(Br)cc1Br	-0.6	2.3%	0.9	-12.9%[1.91 µM]	?
COc1ccc(C(CNC(=O)c2c(C)nn(Cc3ccc(C)cc3)c2Cl)N2CCOCC2)cc1 (stereo unspecified)	-6.1	/	/	/	20.6µM*
Cc1ccc(OCCCc2c(C)n[nH]c2C)cc1	-9.2	?	1.8	11.2µM*	?
CC(C)S(=O)(=O)C1=NSC2=NC(=O)/C(=C\c3ccc(-c4ccccc4)o3)C(=N)N21	-85.6*	1.0%	14.9	?	-24.3%
COC(=O)CC1C(=O)NCCN1C(=O)c1ccc(Cl)cc1 (stereo unspecified)	12.5	-0.9%	4.2	2.5%	6.5%
Cc1c(C#N)c(NC(=O)CCl)n(Cc2cccs2)c1C	-6.5	?	3.3	-13.4%	?
Oc1ccc(/C=N/NC(=S)NCCN2CCOCC2)c(O)c1	-8.4	-9.7%	-1.4	12.6µM*	8.3%
O=c1c2c(-c3cccs3)csc2ncn1-c1ccccc1	6.8	?	1.8	35.6%	-8.7%
O=C1NC2(CCCCCC2)C(=O)N1Cc1cccc(Cl)c1	1.0	2.2%	1.1	4.9%	-1.1%
CC(C)(C)c1ccc(C(=O)NCCC(=O)NCc2cccs2)cc1	13.0	-2.2%	0.7	23.9%	?
Cc1cccc(NS(=O)(=O)c2c(C)[nH]c(C)c2C(=O)N2CCCC2)c1	-0.4	1.4%	-0.3	-10.4%	-0.5%
O=C(C[n+]1ccccc1)Nc1ccccc1Br	60.7	2.82µM*	-17.3	1.26µM*	-14.9%
COCCCNC(=O)C[C@H]1C[C@H](C(=O)N2CCOCC2)[C@@]2(CCC3CCCC3)c3[nH]c4ccc(Cl)cc4c3CCN2C1=O	-1.0	/	/	/	-12.0%
CC(C)=NO[C@@H](C)c1cn([C@H](CO)Cc2ccccc2)nn1	/	-5.4%[10 µM]	2.1	3.7%[10 µM]	/
COCCn1c(C)cc(C(=O)CSc2nc3ccccc3c(=O)[nH]2)c1C	-12.5	-12.8%	1.7	110.6%	?
CCNC(=S)NCc1ccco1	5.2	-2.8%	-1.6	-15.2%	2.6%
SMILES	TSHR antagonist	Gal4-VP16 FLuc	FBPA coupling cs	RORgamma inh	ELG1 DNA repair
COc1ccc(-c2nnc(SC(C)C(=O)NNC(=O)c3ccc(C)cc3)o2)cc1 (stereo unspecified)	10.8	-17.4%	-0.1	-7.3%	29.8%
O=C1C=CC(=C(c2ccc(O)cc2)c2ccc(O)cc2)C=C1	-1.8	?	8.0	?	13µM*
Cc1[nH]c2ccccc2c1/C=N/NC(N)=S	-7.5	-8.7%	-0.9	-38.5%	1.4%
Cc1nn(-c2ccccc2)c(C)c1C(=O)OCC(=O)NC12CC3CC(CC(C3)C1)C2	-24.0	-3.7%	2.2	40.0%	20.6µM*
CN1CCN(C(=S)NC(=O)c2ccc(Cl)cc2)CC1	-14.2	1µM*	0.3	0.398µM*	-5.6%
CC(C)CCCC(C)C1CCC2C3=CC[C@@H]4CC(O)CC[C@@]4(C)C3CC[C@]21C (stereo partly specified)	/	0.0%	-0.3	0.0%	/
Cc1cc(C)c(OCC(=O)Nc2ccccc2N2CCCCC2)c(C)c1	3.7	/	/	/	0.9%
Cc1nc(SCC(=O)Nc2cccc(Cl)c2)n[nH]1	0.1	4.3%	2.4	-0.3%	-0.3%
CCOC(=O)C(C)Sc1nc2c(c(-c3cccs3)c1C#N)CCC2 (stereo unspecified)	-7.2	25.1µM*	3.4	?	-14.2%
O=C(NNC1=NS(=O)(=O)c2ccccc21)c1ccccc1Cl	-9.5	-15.0%	-1.2	-18.5%	?
CC1=C(C(=O)c2ccccc2)C(c2cn(-c3ccccc3)nc2-c2ccc(Cl)cc2)NC(=S)N1 (stereo unspecified)	-1.5	3.55µM*	-0.7	5.62µM*	-5.1%
CCN(CC)c1ccc(/C=N/N=C(N)N)c(O)c1	-11.4	-9.3%	-2.8	6.9%	-10.0%
Nn1c(-c2ccc(O)cc2)nnc1-c1ccc(O)cc1	-2.8	-4.4%	2.2	-31.0%	0.6%
O=C(Nc1ccn(-c2ccccc2)n1)c1ccc(S(=O)(=O)N2CCCCCC2)cc1	-48.2	-2.1%	-0.8	-2.5%	5.17µM*
CO[C@H]1[C@@H](OC(N)=O)[C@H](O)[C@@H](Oc2ccc3c(O)c(NC(=O)c4ccc(O)c(CC=C(C)C)c4)c(=O)oc3c2C)OC1(C)C	/	-4.6%[17 µM]	0.9	-15.3%[2.98 µM]	/
CCc1ccc(CN(C)Cc2nc(Cc3cccc(C(F)(F)F)c3)no2)nc1	14.8	?	-1.7	2.24µM*	-9.8%
COCC1C2CC[C@H]3C(OCc4ccc(OC)cc4)OC[C@]4(C)[C@H]3C2=C(CN4C(=O)OC(C)(C)C)[C@H](C)C1COC (stereo partly specified)	/	-3.9%	-8.7	26.9%	/
CN(C)CCCN(C(=O)CCOc1ccccc1)c1nc2ccc(F)cc2s1	16.6	7.94µM*	0.2	10µM*	-12.8%
